Test results from PubChem BioAssay AID1159580 (chemical genetic matrix, 2015).
About 2,000 (36%) of roughly 5,500 compounds were called active. Roughly 18% stayed inconclusive and do not appear here. Cut-off read from the data, not from the text of the source: active = normalized growth mostly below about 0.91 (no sharp cut-off); inconclusive = no clear call, values can overlap the other calls; inactive = mostly above about 0.92. Some of the results follow.

Assay: chemical genetic growth profiling, strain panel (AID 1159580);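 note: tested at 20 µM; growth read once vehicle control cultures reached saturation at 30 °C; 1 = growth at the plate median or of vehicle wells; lower values mean less growth of the strain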
Conditions: growth OD

Measured: normalized growth

C[C@]12C=CC(=O)C=C1CCC1C2C(=O)C[C@@]2(C)C1CC[C@]2(O)C(=O)CO (stereo partly specified)
inactive: S. cerevisiae deletion strains, locus YJR075W, strain HOC1, hits give low values 0.985 | S. cerevisiae deletion strains, locus YKL009W, strain mrt4, hits give low values 0.979 | S. cerevisiae deletion strains, locus YKL068W, hits give low values 0.989 | S. cerevisiae deletion strains, locus YKL085W, strain MDH1 (second series), hits give low values 0.998 | S. cerevisiae deletion strains, locus YKL085W, strain MDH1, hits give low values 0.998 | S. cerevisiae deletion strains, locus YKL160W, strain elf1, hits give low values 0.97 | S. cerevisiae deletion strains, locus YKL190W, strain CNB1, hits give low values 0.989 | S. cerevisiae deletion strains, locus YKR001C, strain vps1, hits give low values 0.995 | S. cerevisiae deletion strains, locus YKR026C, strain gcn3, hits give low values 0.997 | S. cerevisiae deletion strains, locus YKR091W, strain srl3, hits give low values 0.997 | S. cerevisiae deletion strains, locus YLL001W, strain dnm1, hits give low values 0.955 | S. cerevisiae deletion strains, locus YLL026W, hits give low values 0.986 | S. cerevisiae deletion strains, locus YLL041C, strain sdh2, hits give low values 0.994 | S. cerevisiae deletion strains, locus YLR027C, strain aat2, hits give low values 0.978 | S. cerevisiae deletion strains, locus YLR039C, strain RIC1, hits give low values 0.993 | S. cerevisiae deletion strains, locus YLR058C, strain SHM2, hits give low values 0.978 | S. cerevisiae deletion strains, locus YLR102C, strain apc9, hits give low values 0.99 | S. cerevisiae deletion strains, locus YLR113W, strain HOG1, hits give low values 1.03 | S. cerevisiae deletion strains, locus YLR221C, strain rsa3, hits give low values 1.01 | S. cerevisiae deletion strains, locus YLR258W, strain gsy2, hits give low values 1.02 | S. cerevisiae deletion strains, locus YLR262C, strain YPT6 (second series), hits give low values 0.986 | S. cerevisiae deletion strains, locus YLR262C, strain YPT6, hits give low values 0.968 | S. cerevisiae deletion strains, locus YLR268W, strain sec22, hits give low values 1.05 | S. cerevisiae deletion strains, locus YLR320W, strain mms22, hits give low values 0.985 | S. cerevisiae deletion strains, locus YLR330W, strain CHS5, hits give low values 0.998 | S. cerevisiae deletion strains, locus YLR342W, strain FKS1 (second series), hits give low values 1.01 | S. cerevisiae deletion strains, locus YLR342W, strain FKS1, hits give low values 0.978 | S. cerevisiae deletion strains, locus YLR357W, strain rsc2, hits give low values 0.992 | S. cerevisiae deletion strains, locus YLR370C, strain arc18, hits give low values 0.994 | S. cerevisiae deletion strains, locus YLR371W, strain rom2, hits give low values 0.974 | S. cerevisiae deletion strains, locus YLR384C, strain iki3, hits give low values 0.985 | S. cerevisiae deletion strains, locus YLR418C, strain cdc73, hits give low values 0.985 | S. cerevisiae deletion strains, locus YML016C, strain PPZ1, hits give low values 0.991 | S. cerevisiae deletion strains, locus YML032C, strain rad52, hits give low values 1.01 | S. cerevisiae deletion strains, locus YML120C, strain ndi1, hits give low values 0.986 | S. cerevisiae deletion strains, locus YML124C, strain tub3, hits give low values 0.983 | S. cerevisiae deletion strains, locus YMR058W, strain fet3, hits give low values 0.996 | S. cerevisiae deletion strains, locus YMR078C, strain ctf18, hits give low values 0.979 | S. cerevisiae deletion strains, locus YMR125W, strain sto1, hits give low values 0.987 | S. cerevisiae deletion strains, locus YMR129W, hits give low values 1 | S. cerevisiae deletion strains, locus YMR205C, strain PFK2, hits give low values 0.988 | S. cerevisiae deletion strains, locus YMR223W, strain ubp8, hits give low values 0.963 | S. cerevisiae deletion strains, locus YMR231W, strain pep5, hits give low values 1.02 | S. cerevisiae deletion strains, locus YMR263W, strain SAP30, hits give low values 0.992 | S. cerevisiae deletion strains, locus YMR307W, strain GAS1, hits give low values 0.991 | S. cerevisiae deletion strains, locus YNL067W, strain RPL9B, hits give low values 0.992 | S. cerevisiae deletion strains, locus YNL071W, strain lat1, hits give low values 1.01 | S. cerevisiae deletion strains, locus YNL153C, strain GIM3, hits give low values 0.99 | S. cerevisiae deletion strains, locus YNL183C, strain NPR1, hits give low values 0.986 | S. cerevisiae deletion strains, locus YNL209W, strain ssb2, hits give low values 1.01 | S. cerevisiae deletion strains, locus YNL233W, strain BNI4, hits give low values 0.997 | S. cerevisiae deletion strains, locus YNL248C, strain rpa49, hits give low values 1 | S. cerevisiae deletion strains, locus YNL250W, strain rad50, hits give low values 0.981 | S. cerevisiae deletion strains, locus YNL271C, strain bni1, hits give low values 0.999 | S. cerevisiae deletion strains, locus YNL298W, strain CLA4, hits give low values 0.982 | S. cerevisiae deletion strains, locus YNL307C, strain MCK1, hits give low values 0.998 | S. cerevisiae deletion strains, locus YNL322C, strain KRE1 (second series), hits give low values 0.998 | S. cerevisiae deletion strains, locus YNL322C, strain KRE1, hits give low values 0.994 | S. cerevisiae deletion strains, locus YNR049C, strain mso1, hits give low values 0.999 | S. cerevisiae deletion strains, locus YNR052C, strain pop2, hits give low values 0.995 | S. cerevisiae deletion strains, locus YOL006C, strain TOP1, hits give low values 0.938 | S. cerevisiae deletion strains, locus YOL012C, strain htz1 0.891 | S. cerevisiae deletion strains, locus YOL147C, strain pex11, hits give low values 0.999 | S. cerevisiae deletion strains, locus YOR001W, strain rrp6, hits give low values 0.976 | S. cerevisiae deletion strains, locus YOR061W, strain CKA2, hits give low values 0.963 | S. cerevisiae deletion strains, locus YOR069W, strain VPS5, hits give low values 0.997 | S. cerevisiae deletion strains, locus YOR070C, strain gyp1, hits give low values 1.01 | S. cerevisiae deletion strains, locus YOR080W, strain dia2, hits give low values 0.992 | S. cerevisiae deletion strains, locus YOR083W, strain WHI5, hits give low values 0.964 | S. cerevisiae deletion strains, locus YOR106W, strain vam3, hits give low values 0.993 | S. cerevisiae deletion strains, locus YOR136W, strain idh2, hits give low values 0.982 | S. cerevisiae deletion strains, locus YOR144C, strain elg1, hits give low values 0.985 | S. cerevisiae deletion strains, locus YOR184W, strain ser1, hits give low values 0.973 | S. cerevisiae deletion strains, locus YOR231W, strain MKK1, hits give low values 1.01 | S. cerevisiae deletion strains, locus YOR265W, strain rbl2, hits give low values 0.993 | S. cerevisiae deletion strains, locus YOR270C, strain vph1, hits give low values 1.02 | S. cerevisiae deletion strains, locus YOR290C, strain snf2, hits give low values 1.03 | S. cerevisiae deletion strains, locus YOR316C, strain cot1, hits give low values 0.985 | S. cerevisiae deletion strains, locus YPL051W, strain arl3, hits give low values 0.989 | S. cerevisiae deletion strains, locus YPL055C, strain LGE1, hits give low values 0.94 | S. cerevisiae deletion strains, locus YPL078C, strain atp4, hits give low values 0.955 | S. cerevisiae deletion strains, locus YPL106C, strain sse1, hits give low values 1.01 | S. cerevisiae deletion strains, locus YPL240C, strain hsp82, hits give low values 0.987 | S. cerevisiae deletion strains, locus YPL241C, strain CIN2, hits give low values 0.997 | S. cerevisiae deletion strains, locus YPL256C, strain CLN2, hits give low values 1.05 | S. cerevisiae deletion strains, locus YPR119W, strain clb2, hits give low values 0.982 | S. cerevisiae deletion strains, locus YPR141C, strain kar3, hits give low values 0.98 | S. cerevisiae deletion strains, locus YPR163C, strain tif3, hits give low values 0.986 | S. cerevisiae deletion strains, locus YPR167C, strain met16, hits give low values 0.996 | S. cerevisiae deletion strains, strain wtn01, hits give low values 0.992 | S. cerevisiae strains, strain wild type, hits give low values 0.986
